Test results taken from PubChem BioAssay (NCI).
Several values for one entry are separate records, joined by “and”; a condition that tells them apart may be missing. Identical values can stand only once. About 83,000 compounds went through this panel and 20% of them were active in at least one assay; those are over-represented in the sample as a whole.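 Each cell line was grown in a 96-well plate and treated with one concentration of compound for 48 hours. Values below 10 were considered active.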 Activity calls are given as the source filed them.

Tests used:
Assay in all cases: NCI-60 one-dose screen, 48 h (100 = growth as untreated, 0 = no growth, -100 = all killed)
MOLT-4 leukemia = conditions: 10 µM
SR leukemia = conditions: 10 µM
RPMI-8226 leukemia = conditions: 10 µM
OVCAR-8 ovarian = conditions: 10 µM
OVCAR-5 ovarian = conditions: 10 µM
OVCAR-4 ovarian = conditions: 10 µM
SK-OV-3 ovarian = conditions: 10 µM
IGROV1 ovarian = conditions: 10 µM
OVCAR-3 ovarian = conditions: 10 µM
HS 578T breast = conditions: 10 µM
NCI/ADR-RES ovarian = conditions: 10 µM
T-47D breast = conditions: 10 µM
BT-549 breast = conditions: 10 µM
MDA-MB-435 melanoma = conditions: 10 µM
SW-620 colon = conditions: 10 µM
MCF7 breast = conditions: 10 µM unless noted
HCT-116 colon = conditions: 10 µM
HCC-2998 colon = conditions: 10 µM
KM12 colon = conditions: 10 µM

Row | Compound | growth (MOLT-4 leukemia) | growth (SR leukemia) | growth (RPMI-8226 leukemia) | growth (OVCAR-8 ovarian) | growth (OVCAR-5 ovarian) | growth (OVCAR-4 ovarian) | growth (SK-OV-3 ovarian) | growth (IGROV1 ovarian) | growth (OVCAR-3 ovarian) | growth (HS 578T breast) | growth (NCI/ADR-RES ovarian) | growth (T-47D breast) | growth (BT-549 breast) | growth (MDA-MB-435 melanoma) | growth (SW-620 colon) | growth (MCF7 breast) | growth (HCT-116 colon) | growth (HCC-2998 colon) | growth (KM12 colon)
1 | ClCc1ccc2ccccc2n1 | 81.3% (inactive) | 88.2% (inactive) | 98.6% (inactive) | 101% (inactive) | 83.4% (inactive) | 101% (inactive) | 113% (inactive) | 78.2% (inactive) | 99% (inactive) | 97.4% (inactive) | 98.4% (inactive) | 87% (inactive) | 102% (inactive) | 93.9% (inactive) | 114% (inactive) | 103% (inactive) | 91.1% (inactive) | 105% (inactive) | 103% (inactive)
2 | COc1cc(/C=C\[N+](=O)[O-])ccc1O | 27% (inactive) and 79.2% (inactive) | 8.06% (active) and 40% (inactive) | -14.8% (active) and 27.5% (inactive) | 65.9% (inactive) and 93.9% (inactive) | 93.6% (inactive) and 105% (inactive) | 92.6% (inactive) and 113% (inactive) | 101% (inactive) and 97% (inactive) | 80.8% (inactive) and 75.4% (inactive) | 62.4% (inactive) and 71.5% (inactive) | – | 83.4% (inactive) and 98.4% (inactive) | 32.5% (inactive) and 71.1% (inactive) | 56% (inactive) | 78.5% (inactive) and 51.3% (inactive) | 7.29% (active) and 67.5% (inactive) | 9.85% (active) and 23.9% (inactive) | 59.3% (inactive) and 32.9% (inactive) | 100% (inactive) and 83.1% (inactive) | 80.2% (inactive) and 77.4% (inactive)
3 | COC1CC2C=C(C)/C=C/C=C/C(=O)NC(c3ccccc3)C/C=C/CCC(O)CC(=O)C2=C1O (configuration not stated) | -59.5% (active) | 2.86% (active) | -40.8% (active) | -69.1% (active) | -95.6% (active) | -78.4% (active) | -91.4% (active) | -90.2% (active) | -83.9% (active) | – | -44.5% (active) | -65.5% (active) | -98% (active) | -90.5% (active) | -75.9% (active) | -68.8% (active) | -96.7% (active) | -53% (active) | -76.1% (active)
4 | O=C(CBr)Nc1ccccc1 | 42.6% (inactive) | 48.1% (inactive) | 100% (inactive) | 98% (inactive) | 128% (inactive) | 92.5% (inactive) | 113% (inactive) | 106% (inactive) | 98.3% (inactive) | 99.9% (inactive) | 103% (inactive) | 92.6% (inactive) | 87% (inactive) | – | 59.9% (inactive) | 68.6% (inactive) | 84.7% (inactive) | 105% (inactive) | 102% (inactive)
5 | Cn1c(O)c(N=O)c(=O)n(C)c1=O | 101% (inactive) and 99.9% (inactive) | 103% (inactive) and 80% (inactive) | 110% (inactive) and 92% (inactive) | 99.6% (inactive) and 111% (inactive) | 116% (inactive) and 98.1% (inactive) | 116% (inactive) and 111% (inactive) | 108% (inactive) and 104% (inactive) | 111% (inactive) and 114% (inactive) | 101% (inactive) and 94.8% (inactive) | 97.1% (inactive) and 98.9% (inactive) | 101% (inactive) and 102% (inactive) | 101% (inactive) and 97% (inactive) | 109% (inactive) and 99% (inactive) | 113% (inactive) and 93.3% (inactive) | 97% (inactive) and 98.9% (inactive) | 104% (inactive) and 97.2% (inactive) | 113% (inactive) and 97.3% (inactive) | 107% (inactive) | 102% (inactive) and 98.6% (inactive)
6 | [Cl][Sn]([c]1ccccc1)([c]1ccccc1)[c]1ccccc1 | -7.21% (active) | -21% (active) | -28% (active) | -74.5% (active) | -84.1% (active) | -88.9% (active) | -97.3% (active) | -76.8% (active) | -94.2% (active) | 0.581% (active) | -37.7% (active) | – | -83.1% (active) | – | -56.2% (active) | -81.1% (active) | -97.3% (active) | -83.9% (active) | -71.3% (active)
7 | O=[N+]([O-])/C=C/c1ccc([N+](=O)[O-])cc1 | 47% (inactive) and 47.8% (inactive) | 3.64% (active) and 20.5% (inactive) | -51.5% (active) and 17.3% (inactive) | 28% (inactive) and 92% (inactive) | 71.7% (inactive) and 125% (inactive) | 85.6% (inactive) and 86.6% (inactive) | 92.6% (inactive) and 110% (inactive) | -20.2% (active) and 66.6% (inactive) | -98.4% (active) and 36.6% (inactive) | -2.35% (active) and 93.8% (inactive) | 78.7% (inactive) and 85.8% (inactive) | 48.7% (inactive) and 57.1% (inactive) | -75.2% (active) and 88.7% (inactive) | – | -72.6% (active) and 12.2% (inactive) | -14.5% (active) and 23.1% (inactive) | -93% (active) and 48.4% (inactive) | -91% (active) and 98.9% (inactive) | -54.2% (active) and 99.7% (inactive)
